Experimental data as given in PubChem BioAssay AID1347426 (Functional Genomics Laboratory (NCATS/FGL), 2020).
Hit rate of the full screen: of about 31,000 sequences, about 1,400 (4.5%) were called active. This is one part of a sample in which actives are shown more often than they occur.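 How the source made its calls: active means median seed-adjusted z-score above 1 or below -1; inactive means the rest.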

Assay: Novel Modifiers of Survival Motor Neuron (SMN) Protein: Gene Identification via Genome-wide siRNA Screen;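 further: luminescence tracks full-length SMN protein made from the SMN2 reporter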
Settings: HEK293T SMN2-luciferase reporter, siRNA knockdown, 72 h; actives lie on both sides
How it was run: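 Luciferase signal, proportional to full-length SMN made from an SMN2 cDNA reporter in stable HEK293T cells, was read 72 h after siRNA reverse transfection. Values were expressed as MAD scores after non-targeting-control normalization and log10 conversion; seed analysis flagged off-targets.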

Sequence	median seed-adjusted z-score
GGGUUUGCACUGAAACGAATT against CIR	-0.197 (inactive)
CCUUGAUAGUGGUCGGGAATT against OSBPL3	0.0159 (inactive)
CGACUUCUCAGAAGGCAGATT against GATA4	-0.24 (inactive)
GGUCCCUGUUGAGAAACGATT against TOP1	0.0303 (inactive)
GCAAGACCGUGAGACAACUTT against SENP7	0.547 (inactive)
GGCAUUAUGUGAAGGCGAATT against SMC5	0.0666 (inactive)
GGCGAGAUCUUUAUACGCATT against ZNF224	0.0073 (inactive)
GGAAGAUUAUUACAGUCGATT against RERE	0.129 (inactive)
GAGCUGACGUGUACUCAUATT against USP5	0.596 (inactive)
CGGUGCUGCUAGACGUGAATT against HSPB6	0.394 (inactive)
CUGUAGAUCUUUGUCAAAATT against DUS4L	0.525 (inactive)
CAUCCCUUGUAAUUCACAATT against ZNF702	0.204 (inactive)
UAACAAAUCCUAUUAGAUUTT against CTBP2	-0.241 (inactive)
CACUCGAAGCAGUUUGGAATT against SMS	0.186 (inactive)
GACCUAUGCAGUUCGAAAATT against SFRS1	-1.66 (active)
GAUUGGUGGUUGGAACAUUTT against ECE2	0.794 (inactive)
GCGUGAUCAUCGAUGUGGATT against SLC5A7	0.624 (inactive)
CUAGGAGUCAAAGAAAAUATT against RNPS1	0 (inactive)
GCACAAUUGAAAACUUCAATT against CYSLTR2	0.0461 (inactive)
CUGUAUGGGUGGUCAAUCATT against ABCA1	-1.27 (active)
ACAGUGUGGUUCUUCAUUUTT against C1QL3	-0.276 (inactive)
UGAAGAUGAUUGUCCUUAUTT against VAMP8	-0.184 (inactive)

Sequence	median seed-adjusted z-score
CAUUUUCAGUCUUUAGAAATT against RNF34	-0.0857 (inactive)
GCCUCUUUCUGUCAGCAUUTT against SPAG4	-0.219 (inactive)
ACACUCUUGUGGUCAAGAATT against HNRNPC	-2.15 (active)
CAAAGUACCGAGUCGAAUATT against SENP7	0.547 (inactive)
CAGGCUACAGUGAACAGAATT against GNL1	0.154 (inactive)
GAAAGAUGCAAAAGACAAATT against SFPQ	-1.15 (active)
GCUGCUCACUGUUUCAUGATT against PRSS36	0.589 (inactive)
CACAGGUAAUCAUACCCUATT against NDUFA9	-0.325 (inactive)
CAAAUGGGACUGUCAAUUATT against REPS2	0.454 (inactive)
AGUUCUCGGAGGUGCUUAATT against CKB	-0.236 (inactive)
GAACUGGGCGAGUAUUACATT against SUPT5H	-4.02 (active)
GGAUGGGUCUCGCAAAAUATT against ZFYVE1	-0.546 (inactive)
CCAAGACGAUGAGAGUAUATT against UGCGL2	-0.456 (inactive)
CAUCGUCUCUGCUGACAAATT against TUBAL3	1.05 (active)
GGAGUUACAUCAGACCUAUTT against MOGAT1	0.293 (inactive)
CCAACAAGCUGUCUCCCUATT against CENPB	0.292 (inactive)
GGCUUAACUUUAGUGUUGATT against PRDM2	1.12 (active)
GCAACAUCCUGGUUUUCGATT against LRP2	-0.512 (inactive)
CACAGAUCAUUAUCUAAAUTT against LONP2	1.52 (active)
GAGCAUUAUGUUACACCAATT against TTC6	0.234 (inactive)
CUGUGGGAGUUAUUGUCAATT against CDH13	0 (inactive)
GCACUUCUCUUAAGGACGATT against UNC13B	-0.0216 (inactive)

Sequence	median seed-adjusted z-score
GGACGUACAGUGGUGGUAATT against ABCA3	-0.363 (inactive)
CCAUUGAAGUGGUUAAGAATT against CCNE2	0.801 (inactive)
AGCUCGUACUGUUCCAAUATT against MMP19	0.43 (inactive)
CAUCCGAUCUGAUAGGUCUTT against EFEMP1	0.0157 (inactive)
CAGACUAAACUAUAGCGAUTT against SENP6	-1.03 (active)
GACUAGUUUUGAUCAGGAATT against ZBTB5	0.314 (inactive)
CAGUUAUACUCAGAAGAGATT against ZNF155	0.698 (inactive)
CAGCGUGCAUUUUCACUAATT against AKAP11	-0.0405 (inactive)
GAUCUACACUUGGAUGGAUTT against SAP18	2.14 (active)
GGACCAUAACUCUUACGUATT against RBM26	-0.967 (inactive)
GGUUAUCAAUGACGAGCAATT against EP400	1.83 (active)
GCUUCUAUAUUCAUGCUAATT against DDX6	1.12 (active)
CCCAGGCUCGAAUCCCAUATT against PLD3	0.066 (inactive)
CCCUGCUCCUCACUCAUUUTT against KRTAP5-5	-1.07 (active)
CAUUCGGUAUUUUAUUCUATT against SNRPD1	-2.97 (active)
CUUCUACAGUGGUCACCUATT against VPS29	-0.408 (inactive)
GGACGAUGCUGAUACGGUATT against NOP2	1.15 (active)
CCACCACAGAUUUUCCUAUTT against CD300A	-0.414 (inactive)
GCAUCACGCUCUCGAAGCATT against PTBP1	0.578 (inactive)
GGCUGACAGUAGCUAAGCUTT against RAPGEF4	-0.197 (inactive)
ACAUUUAGGUUGUAAACCATT against PLA2G12A	0.139 (inactive)
CUAUGGUAAUGUUUGCUUUTT against ZXDB	0.186 (inactive)

Sequence	median seed-adjusted z-score
AGUACGAUCUUGACUUCAATT against ENO3	-0.142 (inactive)
AAACAAAACUUGCACUUUATT against RASD1	0.674 (inactive)
UCGUGGUUGUUAAUUUGAATT against CSNK1E	-0.796 (inactive)
CCAUGACAAUCAACGAGGATT against AMY2A	-0.266 (inactive)
GGGUAACUGUUGAUAACCATT against POGK	0.938 (inactive)
ACUCAACUCUGAUACUCCATT against DMRTC2	0 (inactive)
ACAGGAUUCCAGAAAUGGATT against REG1A	0.596 (inactive)
CCACUAAAGGAUCAACGUATT against PHKB	-0.142 (inactive)
GCCUUAAGGAUGAAGAUAATT against FOXR2	0.593 (inactive)
GCUGGUCCCUUGGAUAAGATT against MED1	-0.855 (inactive)
GGGUUGUUUCAAUCUAACATT against HDAC2	-1.27 (active)
GUGCAUCUCUUGACAAUUUTT against LIPI	0.65 (inactive)
GGCUGGACAGUAAUUCAGATT against ANGPTL4	1.37 (active)
GGGAGACGAUUGUUCAUCATT against XPA	2.03 (active)
CUGCUGUUGUUACUACCCATT against USF1	0.16 (inactive)
CGACCCUCAGAAUGAUAAATT against ARPC3	-0.237 (inactive)
GCCUGGAACUCGUUAGCAATT against TRMT11	-0.707 (inactive)
GGAUCAGCCGAGGAUGAAATT against PPP1R15A	0.539 (inactive)
GGACAUUCGUCAGAUUUAUTT against TEAD1	1.31 (active)
CUAUAGGUUUUAUAGCAUUTT against LIPA	0.535 (inactive)
GAAUAUUGCAAUAGACUUATT against ZNF678	0.172 (inactive)
GCAAAUGUCAGAGAUUGAATT against SFXN5	0 (inactive)

Sequence	median seed-adjusted z-score
CCUGGAGAGUUACUUUGAATT against CCL23	-0.285 (inactive)
GGAAGGUGAUUGAUCCUAATT against HNRNPD	0.504 (inactive)
CAUGCAGCCUUAAGCCUCATT against ILKAP	0 (inactive)
CAUAACCACUUUAAAGUCATT against GAB1	0.373 (inactive)
CAGCUGUUGUUGAGCGAAUTT against CASP2	0.421 (inactive)
CGAUCAACUCCUUAAAGGATT against FLRT2	-0.00573 (inactive)
GAUGUAACAUUGACAUUGATT against NOTCH2	0.000598 (inactive)
GCAUUUGUUUGGGUUGCGATT against MTF2	0 (inactive)
GCCGAACUAUCUGAGAAUATT against PCDH1	-0.514 (inactive)
GGACGGAUCUCAAUCGAAATT against CPO	0.0875 (inactive)
ACAUAUAGGUAUCGACCAATT against PRICKLE2	-1.12 (active)
GGAUUAUAUUGACAUCAGUTT against DLST	1.16 (active)
GCAGUGUAUAGAACGAGAATT against RNGTT	-1.55 (active)
GAUGAUUCAGGUAAAAUAATT against CETN3	-0.0815 (inactive)
ACAUGAAGGUGAAUCCUGUTT against COX4I2	-0.0202 (inactive)
GGCUGUCUGCUGUACGAGATT against NEK6	-0.674 (inactive)
CUCCCUCACCAAAACAAAATT against DUSP26	0.204 (inactive)
GAACAGUCCCUGGUUCCCATT against ECSIT	-0.116 (inactive)
GCUUUGUGAACGACAAUUATT against RABGGTB	-0.856 (inactive)
GAAUAAGCCGUGUACUGAUTT against CASD1	0.202 (inactive)
CCAAUAUUCGACUUGCGUATT against XPO1	1.12 (active)
